Assay results: PMC5540273 (PLoS ONE, 2017)
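Also: KINOMEscan kinase panel screen.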

Each compound was assayed on ROCK2. Conditions: concentration: 1 μM,replicates: in singlicate; n = 1.
For `CC(C)c1nc(-c2cccc(NS(=O)(=O)c3ccccc3)c2)c(-c2ccnc(Nc3ccc4c(c3)CN(C)CC4)n2)s1` [GSK1649598], the “%Inh” value was 0%.
In the case of `C[C@@H](Oc1cc(-n2cnc3cc(-c4cnn(C)c4)ccc32)sc1C(N)=O)c1ccccc1Cl` [GSK580432], the “%Inh” value is reported as 11%.
With `CN1CCN(CCCNc2nccc(-c3c(-c4ccc(F)cc4)nn4cc(C(N)=O)ccc34)n2)CC1` [GW622475] the “%Inh” value was 20%.
In the case of `Cc1ccc(C(=O)Nc2ccc(Oc3ccc4nc(NC(=O)C5CC5)cn4c3)c(F)c2)c(=O)n1-c1ccccc1`, the “%Inh” value is reported as 0%.
In the case of `CC(=O)Nc1ccc(-c2cc3ncnc(SCC(=O)O)c3s2)cc1`, the “%Inh” value is reported as 0%.
In the case of `Cn1ccc2ncnc(Oc3ccc(NC(=O)Nc4ccnc(C(F)(F)F)c4)c(Cl)c3)c21`, the “%Inh” value is reported as 0%.
`NC(=O)c1ccc(-c2cc3ncnc(SCC(=O)O)c3s2)cc1` was tested, and the “%Inh” value was 0%.
With `CN(c1ccc2c(c1)nc(NCc1ccc(F)cc1)n2C)c1ccnc(Nc2ccc(CS(C)(=O)=O)cc2)n1.Cl` [GW813244] the “%Inh” value was 42%.
For `FC(F)(F)c1cc(Br)cc(Nc2nccc(-c3cnn4ncccc34)n2)c1` [GW810578], the “%Inh” value was 23%.
For `Cn1ccc2ncnc(Oc3ccc(NC(=O)Nc4cccc(C(F)(F)F)c4)c(F)c3)c21`, the “%Inh” value was 0%.
With `CCCC(=O)Nc1n[nH]c2ncccc12` [SB-601436] the “%Inh” value was 0%.
In the case of `CN(c1ccccc1CNc1nc(Nc2ccc3c(c2)CC(=O)N3)ncc1C(F)(F)F)S(C)(=O)=O`, the “%Inh” value is reported as 0%.
With `COC(=O)c1cccc(NC(=O)NC2CCN(c3ccnc(Nc4cc(OC)c(OC)c(OC)c4)n3)C2)c1` (stereo not shown) [GSK1379767] the “%Inh” value was 20%.
In the case of `Cc1n[nH]c2cc(Nc3ccnc(Nc4cccc(CN5CCOCC5)c4)n3)ccc12` [GW682569], the “%Inh” value is reported as 1%.
`O=C(Nc1cccc(C(F)(F)F)c1)c1cccc(Oc2ccc3nccn3n2)c1` was tested, and the “%Inh” value was 22%.
`C[C@@H]1CNc2c(sc3ccc4nc(-c5ccc(O)cc5)ccc4c23)C(=O)N1` was tested, and the “%Inh” value was 51%.
With `O=C(Nc1n[nH]c2cc(-c3ccco3)ccc12)C1CC1` [SB-737447] the “%Inh” value was 0%.
With `Cn1cc(-c2cccc3c(N)c(C(N)=O)nnc23)cn1` the “%Inh” value was 20%.
For `OCCn1cc(-c2cnc3nnn(Cc4ccc5ncccc5c4)c3n2)cn1`, the “%Inh” value was 0%.
In the case of `Cl.c1ccc(Oc2ccc(Nc3ccnc4cc(-c5ccc(CN6CCNCC6)o5)ccc34)cc2)nc1` [GW567142], the “%Inh” value is reported as 32%.
For `CS(=O)c1ccc(-c2coc3ccc(-c4n[nH]c(=O)o4)cc23)cc1` (stereo not shown), the “%Inh” value was 0%.
In the case of `CS(=O)(=O)Nc1ccc(-c2ccnc3[nH]ccc23)cc1` [GSK993273], the “%Inh” value is reported as 98.4%.
In the case of `COC(=O)Nc1nc2cc(Oc3ccc(NC(=O)Nc4cc(C(F)(F)F)ccc4Cl)cc3)ccc2[nH]1.Cl` [GW697465], the “%Inh” value is reported as 24%.
For `O=C(Nc1ccc(Oc2ccc3nc(NC(=O)C4CC4)cn3n2)c(F)c1)c1cccn(-c2ccccc2)c1=O`, the “%Inh” value was 0%.
`CCNCC(Cc1ccccc1)NC(=O)c1cc(Br)c(-c2ccnc3[nH]ccc23)s1.Cl.Cl` (stereo not shown) [GSK1383280] was tested, and the “%Inh” value was 99.6%.
For `Cc1ccn2nc(-c3ccc(F)cc3)c(-c3ccncc3)c2c1.Cl` [GW457859], the “%Inh” value was 20%.
With `C[C@@H]1CNc2c(sc3ccc4nc(-c5ccncc5)ccc4c23)C(=O)N1` the “%Inh” value was 1%.
`Nc1nccc(-c2ccc3c(N)n[nH]c3c2)n1` [GSK1034945] was tested, and the “%Inh” value was 56%.
With `COC(=O)c1cccc(NC(=O)NC2CCN(c3ccnc(NCc4ccc(F)cc4)n3)CC2)c1` [GSK1379860] the “%Inh” value was 19%.
`CC(=O)Nc1nc2cnc(Nc3cc(NC(=O)c4cccc(CC(C)(C)C#N)c4)ccc3C)nc2s1` was tested, and the “%Inh” value was 0%.
For `O=C1NCCc2[nH]c(-c3ccncc3)cc21`, the “%Inh” value was 95.4%.
`COc1cccc(CNC(=O)NC2CCN(c3ccnc(Nc4cc(OC)c(OC)c(OC)c4)n3)C2)c1` (stereo not shown) [GSK1379765] was tested, and the “%Inh” value was 76%.
For `NC(=O)Nc1sc(-c2ccc(F)cc2)cc1C(N)=O` [GW789449], the “%Inh” value was 0%.
For `CS(=O)(=O)c1cccc(CNc2nc(Nc3ccc4c(c3)[C@@H]3C[C@@H]4CNC3=O)ncc2C(F)(F)F)c1`, the “%Inh” value was 0%.
In the case of `O=c1[nH]cc(-c2ccc(O)cc2)c2sc(-c3ccncc3)cc12` [GSK1033723], the “%Inh” value is reported as 18%.
With `CC(C(=O)NC1CCN(c2ccnc(Nc3ccc(F)cc3)n2)C1)c1ccc(Cl)cc1` (stereo not shown) [GSK1379713] the “%Inh” value was 10%.

What follows are compounds tested on ROS1. Conditions: concentration: 1 μM,replicates: in singlicate; n = 1.
For `CC(C)c1nc(-c2cccc(NS(=O)(=O)c3ccccc3)c2)c(-c2ccnc(Nc3ccc4c(c3)CN(C)CC4)n2)s1` [GSK1649598], the “%Inh” value was 0%.
In the case of `C[C@@H](Oc1cc(-n2cnc3cc(-c4cnn(C)c4)ccc32)sc1C(N)=O)c1ccccc1Cl` [GSK580432], the “%Inh” value is reported as 27%.
In the case of `CCn1c(-c2nonc2N)nc2cncc(CNC3CCNCC3)c21.Cl` [SB-747651], the “%Inh” value is reported as 0%.
For `CN1CCN(CCCNc2nccc(-c3c(-c4ccc(F)cc4)nn4cc(C(N)=O)ccc34)n2)CC1` [GW622475], the “%Inh” value was 4%.
In the case of `Cc1ccc(C(=O)Nc2ccc(Oc3ccc4nc(NC(=O)C5CC5)cn4c3)c(F)c2)c(=O)n1-c1ccccc1`, the “%Inh” value is reported as 0%.
In the case of `CC(=O)Nc1ccc(-c2cc3ncnc(SCC(=O)O)c3s2)cc1`, the “%Inh” value is reported as 6%.
`Cn1ccc2ncnc(Oc3ccc(NC(=O)Nc4ccnc(C(F)(F)F)c4)c(Cl)c3)c21` was tested, and the “%Inh” value was 0%.
In the case of `NC(=O)c1ccc(-c2cc3ncnc(SCC(=O)O)c3s2)cc1`, the “%Inh” value is reported as 0%.
For `CN(c1ccc2c(c1)nc(NCc1ccc(F)cc1)n2C)c1ccnc(Nc2ccc(CS(C)(=O)=O)cc2)n1.Cl` [GW813244], the “%Inh” value was 57%.
For `FC(F)(F)c1cc(Br)cc(Nc2nccc(-c3cnn4ncccc34)n2)c1` [GW810578], the “%Inh” value was 12%.
In the case of `Cn1ccc2ncnc(Oc3ccc(NC(=O)Nc4cccc(C(F)(F)F)c4)c(F)c3)c21`, the “%Inh” value is reported as 53%.
`CCCC(=O)Nc1n[nH]c2ncccc12` [SB-601436] was tested, and the “%Inh” value was 8%.
With `CN(c1ccccc1CNc1nc(Nc2ccc3c(c2)CC(=O)N3)ncc1C(F)(F)F)S(C)(=O)=O` the “%Inh” value was 96.5%.
For `COC(=O)c1cccc(NC(=O)NC2CCN(c3ccnc(Nc4cc(OC)c(OC)c(OC)c4)n3)C2)c1` (stereo not shown) [GSK1379767], the “%Inh” value was 30%.
In the case of `Cc1n[nH]c2cc(Nc3ccnc(Nc4cccc(CN5CCOCC5)c4)n3)ccc12` [GW682569], the “%Inh” value is reported as 57%.
For `O=C(Nc1cccc(C(F)(F)F)c1)c1cccc(Oc2ccc3nccn3n2)c1`, the “%Inh” value was 6%.
In the case of `C[C@@H]1CNc2c(sc3ccc4nc(-c5ccc(O)cc5)ccc4c23)C(=O)N1`, the “%Inh” value is reported as 0%.
`O=C(Nc1n[nH]c2cc(-c3ccco3)ccc12)C1CC1` [SB-737447] was tested, and the “%Inh” value was 2%.
For `Cn1cc(-c2cccc3c(N)c(C(N)=O)nnc23)cn1`, the “%Inh” value was 6%.
`OCCn1cc(-c2cnc3nnn(Cc4ccc5ncccc5c4)c3n2)cn1` was tested, and the “%Inh” value was 0%.
`Cl.c1ccc(Oc2ccc(Nc3ccnc4cc(-c5ccc(CN6CCNCC6)o5)ccc34)cc2)nc1` [GW567142] was tested, and the “%Inh” value was 0%.
With `CS(=O)c1ccc(-c2coc3ccc(-c4n[nH]c(=O)o4)cc23)cc1` (stereo not shown) the “%Inh” value was 0%.
With `CS(=O)(=O)Nc1ccc(-c2ccnc3[nH]ccc23)cc1` [GSK993273] the “%Inh” value was 9%.
In the case of `COC(=O)Nc1nc2cc(Oc3ccc(NC(=O)Nc4cc(C(F)(F)F)ccc4Cl)cc3)ccc2[nH]1.Cl` [GW697465], the “%Inh” value is reported as 42%.
In the case of `O=C(Nc1ccc(Oc2ccc3nc(NC(=O)C4CC4)cn3n2)c(F)c1)c1cccn(-c2ccccc2)c1=O`, the “%Inh” value is reported as 0%.
In the case of `CCNCC(Cc1ccccc1)NC(=O)c1cc(Br)c(-c2ccnc3[nH]ccc23)s1.Cl.Cl` (stereo not shown) [GSK1383280], the “%Inh” value is reported as 44%.
In the case of `Cc1ccn2nc(-c3ccc(F)cc3)c(-c3ccncc3)c2c1.Cl` [GW457859], the “%Inh” value is reported as 0%.
For `C[C@@H]1CNc2c(sc3ccc4nc(-c5ccncc5)ccc4c23)C(=O)N1`, the “%Inh” value was 14%.
`Nc1nccc(-c2ccc3c(N)n[nH]c3c2)n1` [GSK1034945] was tested, and the “%Inh” value was 0%.
In the case of `COC(=O)c1cccc(NC(=O)NC2CCN(c3ccnc(NCc4ccc(F)cc4)n3)CC2)c1` [GSK1379860], the “%Inh” value is reported as 8%.
`CC(=O)Nc1nc2cnc(Nc3cc(NC(=O)c4cccc(CC(C)(C)C#N)c4)ccc3C)nc2s1` was tested, and the “%Inh” value was 6%.
With `O=C1NCCc2[nH]c(-c3ccncc3)cc21` the “%Inh” value was 21%.
`COc1cccc(CNC(=O)NC2CCN(c3ccnc(Nc4cc(OC)c(OC)c(OC)c4)n3)C2)c1` (stereo not shown) [GSK1379765] was tested, and the “%Inh” value was 48%.
In the case of `NC(=O)Nc1sc(-c2ccc(F)cc2)cc1C(N)=O` [GW789449], the “%Inh” value is reported as 0%.
In the case of `CS(=O)(=O)c1cccc(CNc2nc(Nc3ccc4c(c3)[C@@H]3C[C@@H]4CNC3=O)ncc2C(F)(F)F)c1`, the “%Inh” value is reported as 86%.
In the case of `O=c1[nH]cc(-c2ccc(O)cc2)c2sc(-c3ccncc3)cc12` [GSK1033723], the “%Inh” value is reported as 0%.
With `CC(C(=O)NC1CCN(c2ccnc(Nc3ccc(F)cc3)n2)C1)c1ccc(Cl)cc1` (stereo not shown) [GSK1379713] the “%Inh” value was 53%.
